# From PubChem BioAssay (Tox21)
# Records with an inconclusive call do not appear. Activity calls are given as the source filed them. Calls come from the whole dose curve; as a rule, active = well fitted inhibition curve with a large enough effect in the repeat runs; inconclusive = weak or mixed curves, or effect the other way; inactive = no such curve, though single readings can be large or run the other way.
# Molecular target: Nuclear receptor subfamily 1 group I member 3 (Homo sapiens) (UniProt Q14994)
# Sequence (Q14994 whole entry, looked up): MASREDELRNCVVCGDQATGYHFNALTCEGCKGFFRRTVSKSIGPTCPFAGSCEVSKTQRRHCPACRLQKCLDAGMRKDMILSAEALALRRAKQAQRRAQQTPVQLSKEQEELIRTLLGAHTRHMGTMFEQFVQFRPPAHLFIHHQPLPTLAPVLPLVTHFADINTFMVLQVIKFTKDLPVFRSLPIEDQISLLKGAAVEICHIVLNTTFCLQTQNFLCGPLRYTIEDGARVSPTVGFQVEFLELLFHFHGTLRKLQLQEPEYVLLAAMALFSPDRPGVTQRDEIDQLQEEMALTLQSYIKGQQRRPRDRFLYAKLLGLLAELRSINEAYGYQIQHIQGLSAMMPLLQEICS
# Test: qHTS assay to identify small molecule antagonists of the constitutive androstane receptor (CAR) signaling pathway (AID 1224838);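 note: HepG2 cells stably expressing hCAR with CYP2B6 luciferase reporter stimulated by CITCO; nearly all actives have a fitted effect of over 40% in size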
# Settings: HepG2-CYP2B6-hCAR luciferase, CITCO-stimulated, 24 h; series mostly up to 92.4 µM; activity, negative = inhibition: at the top concentration
# Description: U.S. Tox21 Program National Center for Advancing Translational Sciences [NCATS] NIH Chemical Genomics Center [NCGC] U.S. Environmental Protection Agency [EPA] National Institutes of Environmental Health Sciences [NIEHS] National Toxicology Program [NTP] U.S. Food and Drug Administration [FDA] Tox21 Assay Overview: The constitutive androstane receptor (CAR) is a nuclear receptor which regulates multiple drug metabolizing enzymes (DMEs) and transporters. Activating CAR will generally increase the transcription and subsequent translation of CYP2B6 and CYP3A4. These two DMEs represent about 50% of the drug metabolizing potential in the body. When CAR is deactivated, the metabolizing potential in the body will decrease, subsequently increasing the toxicity in the body or lowering the therapeutic potential of a pro-drug. Recently, there have also been studies performed indicating CARs role in energy metabolism and cancer therapy. Therefore, inhibiting CARs activity could have a potential effect on diabetes and cancer. Identifying environmental toxins and compounds which modulate CAR, through the use of the Tox21 10K compound collection, will be an important step in determining the toxicity and potential therapeutic effects these factors will have on the human body.
# Tox21 Assay Protocol Summary: A double-stable (hCAR and CYP2B6-2.2kb) transfected cell line, derived from human hepatoma (HepG2) cells, was utilized for the duration of the quantitative high-throughput screens. The HepG2-CYP2B6-hCAR cells suspended in DMEM culture medium supplemented with 10% FBS, 5 ug/mL blasticidin, 0.5 mg/mL geneticin, 100 U/mL penicillin and 100 ug/mL streptomycin were dispensed at 2500 cells/4 uL/well in 1536-well white solid bottom plates using a Multidrop Combi. After the assay plates were incubated at 37 C/5% CO2 for 4 hrs, 23 nL of compounds at 15 concentrations (from 5-48 columns) or positive control (from 1 to 4 columns) were transferred to the assay plates using a Pintool station. One uL of CITCO, was added using a Flying Reagent Dispenser to generate a final concentration of 50 nM CITCO inside each well. After a 24 hr incubation period at 37 C/5% CO2, four uL of ONE-Glo reagent was added into the assay plates using a Flying Reagent Dispenser. After a 30 min incubation period at room temperature, the luminescence intensity in the assay plates was measured using a ViewLux plate reader.
# % is set by controls: 0 for no effect and ±100 for the full control effect; potency is the fitted concentration of half-maximal effect.
Structure (SMILES),"activity, negative = inhibition",Potency
CCCSP(=O)(OCC)Oc1ccc(Br)cc1Cl (stereo not given),38.8% [at 42.5 µM] (inactive),–
CN1CCN(C(=O)O[C@H]2c3nccnc3C(=O)N2c2ccc(Cl)cn2)CC1,-7.5% [at 42.5 µM] (inactive),–
CC(COc1ccc(Oc2ccccc2)cc1)Oc1ccccn1 (stereo not given),221% (inactive),–
CC(CCc1ccccc1)NC(C)C(O)c1ccc(O)cc1 (stereo not given),23.9% [at 42.5 µM] (inactive),–
O=C1OC(CCN2CCCCC2)OC1(c1ccccc1)c1ccccc1 (stereo not given),3.97% [at 42.5 µM] (inactive),–
CC(=O)CC(c1ccc(Cl)cc1)c1c(O)c2ccccc2oc1=O (stereo not given),6.98% (inactive),–
OCCSCSCCO,-3.57% (inactive),–
C=CCC1=C(C)[C@@H](OC(=O)[C@@H]2[C@@H](C=C(C)C)C2(C)C)CC1=O,36.8% (inactive),–
N#CCNCC#N,-24.3% (inactive),–
O=c1oc2ccccc2c(O)c1C1CCCc2ccccc21 (stereo not given),6.52% (inactive),–
CC1(C)CON(Cc2ccccc2Cl)C1=O,87.9% (inactive),–
O=C1CN2CCOC2(c2ccccc2Cl)c2cc(Cl)ccc2N1 (stereo not given),40.5% [at 42.5 µM] (inactive),–
N#CC(CCc1ccc(Cl)cc1)(Cn1cncn1)c1ccccc1 (stereo not given),18.4% (inactive),–
Nc1n[nH]c(N)n1,–,27.8 µM (active)
Clc1cccc(N2CCNCC2)c1,18.3% [at 42.5 µM] (inactive),–
CC(C=O)Cc1ccc2c(c1)OCO2 (stereo not given),35% (inactive),–
CCOC(=O)C1(c2ccccc2)CCN(CCc2ccc(N)cc2)CC1,-20.8% [at 42.5 µM] (inactive),–
CC(C(O)c1ccccc1)N(C)C/C=C/c1ccccc1 (stereo not given),55.1% [at 42.5 µM] (inactive),–
Cc1cc(C)nc(Nc2ccccc2)n1,143% (inactive),–
OC(c1ccc(F)cc1)(c1cncnc1)c1ccccc1Cl (stereo not given),19.9% (inactive),–

Structure (SMILES),"activity, negative = inhibition",Potency
Cc1cnc[nH]1,7.1% (inactive),–
Nc1c(Br)cc([N+](=O)[O-])cc1[N+](=O)[O-],138% (inactive),–
CNCC(=O)c1ccc(O)c(O)c1,-9.83% [at 42.5 µM] (inactive),–
c1ccc(N2CCNCC2)cc1,-11.4% [at 42.5 µM] (inactive),–
CC1CN1P(=O)(N1CC1C)N1CC1C (stereo not given),4.18% (inactive),–
O=C1OC(=O)C2C1C1(Cl)C(Cl)=C(Cl)C2(Cl)C1(Cl)Cl (stereo not given),-9.56% (inactive),–
[Cl][Sn]([Cl])([Cl])[Cl],-4.01% (inactive),–
C=CC1CC=CCC1 (stereo not given),-3.59% (inactive),–
CNC(=O)Oc1c(C(C)(C)C)cc(C)cc1C(C)(C)C,0.621% (inactive),–
COc1ccc(C(=O)N2CCCC2=O)cc1,20.1% [at 42.5 µM] (inactive),–
N#CC(Cl)(Cl)Cl,-5.07% (inactive),–
Nc1cc(Cl)ccc1O,323% (inactive),–
N#CCBr,3.82% (inactive),–
CCCCc1ccc(O)cc1,-4.22% (inactive),–
Fc1cc(Br)ccc1CBr,7.72% [at 42.5 µM] (inactive),–
O=NN1CCCCC1,-2.98% (inactive),–
CCOc1nc(C(Cl)(Cl)Cl)ns1,34.3% (inactive),–
CSc1ccc(C(=O)C(C)(C)N2CCOCC2)cc1,86.2% (inactive),–
CCCCOC(=O)c1ccccc1C(=O)O,-9.56% (inactive),–
O=[N+]([O-])c1cc(Cl)c(Cl)c(Cl)c1,19.2% (inactive),–
